Reference: the supplement of paper PMC10498489
The campaign covered roughly 2,300 compounds. About 330 (14%) showed activity.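 How the source made its calls: active = median modified Z-score above 1.96; inactive = 1.96 or below.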 Only a sample is shown.

Tested on: HepG2 Srxn1-GFP reporter cells (+30 nM CDDO-Me)
Experiment: Srxn1-GFP intensity median modified Z-score relative to plate median; higher = stronger NRF2 / oxidative stress reporter activation, active = hit call of the paper
Details: 10 µM; exposure time: 24h
Procedure, shortened: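 In 96-well plates holding 20,000 HepG2 Srxn1-GFP BAC reporter cells per well, compound at 10 μM and an NRF2 activator at 30 nM were added together for 24 h, with DMSO at ≤0.1%, across three replicate plates. After fixation in formaldehyde and Hoechst staining, confocal images were analysed cell by cell for cytoplasmic GFP, and images containing under 100 cells were excluded. Values are replicate medians of the per-plate modified Z-score of GFP intensity, scaled by 1.4826 × median absolute deviation.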

Row | SMILES | Srxn1-GFP intensity median modified Z-score
1 | CN(CCOC(c1ccccc1)c1ccccc1)S(C)(=O)=O | 1.57 (inactive)
2 | CC(C)CCOc1ccc2[nH]c(-c3cc(NCCc4cn5c(n4)SCC5)ccn3)cc2c1 | 0.892 (inactive)
3 | CCCc1cc(C(N)=S)ccn1 [euspeclibcmpd1165] | -0.267 (inactive)
4 | CC[C@]1(O)CC2CN(CCc3c([nH]c4ccccc34)[C@@](C(=O)OC)(c3cc4c(cc3OC)N(C=O)[C@H]3[C@@](O)(C(=O)OC)[C@H](OC(C)=O)[C@]5(CC)C=CCN6CC[C@]43[C@@H]65)C2)C1 (stereo partly drawn) [euspeclibcmpd836] | 27.5 (active)
5 | CCC(C)(C)c1ccc(CC(C)CN2C[C@@H](C)O[C@@H](C)C2)cc1 (stereo not given in full) [euspeclibcmpd489] | 1.75 (inactive)
6 | C=CC[C@]1(O)CCC2C3=C(C=C[C@@]21C)C1=C(CC3)CC(=O)CC1 (stereo not given in full) [euspeclibcmpd848] | 0.704 (inactive)
7 | CC(=O)OCC(=O)[C@@]1(O)CC[C@H]2[C@@H]3CCC4=CC(=O)CC[C@]4(C)[C@H]3C(=O)C[C@]21C | 0.314 (inactive)
8 | NCCCS(=O)(=O)O [euspeclibcmpd386] | -0.0155 (inactive)
9 | CON(C)C(=O)c1ccccc1Nc1cccc(C(F)(F)F)c1 | 1.46 (inactive)
10 | NCCCCS(=O)(=O)O | 10.1 (active)
11 | CC12CCC3c4ccc(O)cc4CCC3C1C[C@H](O)[C@@H]2O (stereo not given in full) [euspeclibcmpd2315] | -0.0343 (inactive)
12 | CC(CCC(=O)O)[C@H]1CCC2C3CC[C@@H]4C[C@H](O)CC[C@]4(C)C3C[C@H](O)[C@@]21C (stereo not given in full) [euspeclibcmpd2112] | -0.195 (inactive)
13 | Cc1cccc(Nc2ccccc2C(=O)O)c1C [euspeclibcmpd373] | 2.69 (active)
14 | CSC1(CNC(=O)Nc2cnn(C)c2Cl)CC1 | 1.35 (inactive)
15 | COc1ccc2c(=O)cc(-c3ccccc3OC)oc2c1 [euspeclibcmpd2182] | 0.253 (inactive)
16 | CC1(C)[C@@H]2CC[C@]1(C)C(=O)C2 [euspeclibcmpd42] | -0.12 (inactive)
17 | N=c1[nH]cnc2[nH]cnc12 [euspeclibcmpd349] | -0.183 (inactive)
18 | COc1ccc(=NS(=O)(=O)c2ccc(N)cc2)[nH]n1 [euspeclibcmpd409] | -0.327 (inactive)
19 | O=C(O)CN(CCN(CC(=O)O)CC(=O)O)CCN(CC(=O)O)CC(=O)O [euspeclibcmpd916] | -0.735 (inactive)
20 | C[C@]12C=CC(=O)CC1=CCC1C3C[C@@H](O)[C@](O)(C(=O)CO)[C@@]3(C)C[C@H](O)[C@@]12F (stereo not given in full) [euspeclibcmpd302] | -0.809 (inactive)
21 | CC1OC(n2cc(F)c(=O)[nH]c2=O)C(O)C1O (stereo not given) [euspeclibcmpd1997] | -0.334 (inactive)
22 | CN(C)CC/C=C1\c2ccccc2Sc2ccc(Cl)cc21 [euspeclibcmpd538] | -1.04 (inactive)
23 | COC(=O)c1c(C)c2c(c(C)c1O)OC(=O)c1c(C)c(Cl)c(O)c(Cl)c1O2 [euspeclibcmpd1600] | 12.9 (active)
24 | COCCn1nc(C(=O)NC(C)c2cccc(Cl)c2)ccc1=O (stereo not given) | 1.38 (inactive)

Row | SMILES | Srxn1-GFP intensity median modified Z-score
25 | CN1N=C(C(=O)NC2(C)CCS(=O)(=O)C2)CCC1=O (stereo not given) | 1.37 (inactive)
26 | Oc1ccc(OCc2ccccc2)cc1 [euspeclibcmpd515] | 1.16 (inactive)
27 | OC(COC(c1ccccc1)c1ccccc1)CN1CCN(/C=C/Cc2ccccc2)CC1 (stereo not given) | 0.401 (inactive)
28 | CNS(=O)(=O)Cc1ccc2[nH]cc(CCN(C)C)c2c1 [euspeclibcmpd759] | -0.145 (inactive)
29 | CCCCCC(CC(O)=NO)C(=O)NC(C(=O)N1CCCC1CO)C(C)C (stereo not given) [euspeclibcmpd1993] | 11.7 (active)
30 | O=c1cc(-c2ccc(O)cc2)oc2ccc(O)cc12 [euspeclibcmpd1816] | 1.7 (inactive)
31 | NNCCc1ccccc1 [euspeclibcmpd231] | 0.202 (inactive)
32 | CC1(C)O[C@@H]2CC3C4CC(F)=C5CC(=O)C=C[C@]5(C)[C@@]4(F)[C@@H](O)C[C@]3(C)[C@]2(C(=O)CO)O1 (stereo not given in full) [euspeclibcmpd129] | 0.0501 (inactive)
33 | CCCN(Cc1nnc(-c2cccs2)o1)C(=O)CSc1nnc(-c2cccs2)n1C1CC1 | 0.54 (inactive)
34 | CC(=O)OCC(=O)[C@@]1(O)[C@@H](C)CC2C3CC=C4CC(=O)C=C[C@]4(C)[C@@]3(F)[C@@H](O)C[C@@]21C (stereo not given in full) [euspeclibcmpd2268] | 0.239 (inactive)
35 | CCc1c2c(nc3ccc(OC(=O)N4CCC(N5CCCCC5)CC4)cc13)-c1cc3c(c(=O)n1C2)COC(=O)C3(O)CC (stereo not given) [euspeclibcmpd1960] | -0.421 (inactive)
36 | Cc1onc(-c2c(Cl)cccc2Cl)c1C(=O)NC1C(=O)N2C1SC(C)(C)C2C(=O)O (stereo not given) [euspeclibcmpd2174] | -0.262 (inactive)
37 | Cc1ccc(NC(=O)c2ccc(CN3CCN(C)CC3)cc2)cc1N=c1nc(-c2cccnc2)cc[nH]1 [euspeclibcmpd1311] | 4.53 (active)
38 | N=c1[nH]c(=O)c2ncn(COCCO)c2[nH]1 [euspeclibcmpd586] | 0.00752 (inactive)
39 | CC1O[C@@H](Oc2c(-c3ccc(O)c(O)c3)oc3cc(O)cc(O)c3c2=O)[C@H](O)[C@H](O)[C@H]1O (stereo not given in full) [euspeclibcmpd1694] | -0.35 (inactive)
40 | COc1ccc(/C=C/C(=O)O)cc1OC [euspeclibcmpd2368] | -0.475 (inactive)
41 | O=C1CC(=O)c2ccccc2C1=O [euspeclibcmpd1562] | 9.54 (active)
42 | CCCOc1ccc(C(=O)OCCN(CC)CC)cc1N [euspeclibcmpd842] | -0.601 (inactive)
43 | C1CNCCN1 [euspeclibcmpd2044] | 5.44 (active)
44 | CN1CCN(C(=O)Oc2c3nccnc3c(O)n2-c2ccc(Cl)cn2)CC1 [euspeclibcmpd2130] | -0.245 (inactive)
45 | C[C@H]1O[C@H](OC[C@@H]2O[C@H](Oc3c(-c4ccc(OCCO)c(OCCO)c4)oc4cc(OCCO)cc(O)c4c3=O)[C@@H](O)[C@H](O)[C@H]2O)[C@@H](O)[C@@H](O)[C@@H]1O [euspeclibcmpd1205] | -0.542 (inactive)
46 | COc1ccc(-c2coc3cc(O)cc(O)c3c2=O)cc1 [euspeclibcmpd1972] | -0.252 (inactive)
47 | CC1OC1P(=O)(O)O (stereo not given) [euspeclibcmpd2281] | -0.455 (inactive)
48 | CCOC(=O)C1=CC(OC(CC)CC)[C@H](NC(C)=O)[C@@H](N)C1 (stereo not given in full) [euspeclibcmpd2394] | -0.535 (inactive)

Row | SMILES | Srxn1-GFP intensity median modified Z-score
49 | COc1ccc2c(c1)c(CC(=O)OC/C=C/Cl)c(C)n2C(=O)c1ccc(Cl)cc1 | 0.367 (inactive)
50 | S=c1[nH]c2ccccc2s1 [euspeclibcmpd1954] | -0.455 (inactive)
51 | CCCCCCCCCCCCC[N+](C)(C)Cc1ccccc1 [euspeclibcmpd590] | 3.29 (active)
52 | CC(=O)O[C@]1(C(C)=O)CCC2C3CC(C)=C4CC(=O)CC[C@]4(C)C3CC[C@@]21C (stereo not given in full) [euspeclibcmpd178] | -0.198 (inactive)
53 | CCn1cc(C(=O)O)c(=O)c2cc(F)c(N3CCN(C(=O)CCSC)CC3)cc21 | 0.401 (inactive)
54 | Cc1cc(-n2c(=O)[nH]c(=O)n(C)c2=O)ccc1Oc1ccc(SC(F)(F)F)cc1 [euspeclibcmpd839] | 2.22 (active)
55 | O=c1cc(-c2ccccc2)oc2ccc(O)cc12 [euspeclibcmpd1505] | 0.447 (inactive)
56 | CC(=O)Oc1cccc2c1C(=O)c1c(OC(C)=O)cc(C(=O)O)cc1C2=O [euspeclibcmpd1072] | 4.68 (active)
57 | CC[C@H](/C=C/C(C)C1CCC2C3CC=C4CC(=O)CC[C@]4(C)C3CC[C@]12C)C(C)C (stereo not given in full) [euspeclibcmpd1667] | -0.11 (inactive)
58 | CC(=O)C(N)C(O)O (stereo not given) [euspeclibcmpd1109] | -0.112 (inactive)
59 | O=C1C=Cc2c(c(O)c3ccccc3c2O)C1=O [euspeclibcmpd1683] | 0.752 (inactive)
60 | Cc1cc(C(=O)NCCCn2cncn2)no1 | 1.31 (inactive)
61 | CC(=O)O[C@]1(C(C)=O)CCC2C3=CC(Cl)=C4CC(=O)CC[C@]4(C)C3CC[C@@]21C (stereo partly drawn) [euspeclibcmpd746] | -0.232 (inactive)
62 | CC(O)=NO [euspeclibcmpd970] | -0.0555 (inactive)
63 | COc1ccc(-c2oc3cc(OC)c(OC)c(OC)c3c(=O)c2OC)cc1OC [euspeclibcmpd1579] | 0.934 (inactive)
64 | Cc1cccc(Nc2ccccc2C(=O)O)c1C | 0.337 (inactive)
65 | CCCCCCOc1ccccc1C(N)=O [euspeclibcmpd1139] | 0.59 (inactive)
66 | CC(=O)C(N)C(O)O (stereo not given) [euspeclibcmpd2348] | -0.525 (inactive)
67 | O=C(C(=O)c1ccccc1)c1ccccc1 | 1.75 (inactive)
68 | O=c1[nH]cnc2c1ncn2C1O[C@H](CO)[C@@H](O)[C@H]1O (stereo partly drawn) [euspeclibcmpd1256] | -0.544 (inactive)
69 | O=c1c(O)c(-c2ccccc2)oc2ccccc12 [euspeclibcmpd1679] | 1.3 (inactive)
70 | COc1cc(O)c(C(=O)C=Cc2ccc(O)c(OC)c2)c(OC)c1 [euspeclibcmpd2193] | -0.497 (inactive)
